Compounds with a hit are over-represented: about 1.8% of the library has one in this group of screens.
m5-HT2A agonist = mouse Htr2a agonists via beta-arrestin recruitment, primary screen, cell-based, luminescence | 5-hydroxytryptamine receptor 2A (Mus musculus), P35363 | CHO-K1 mHTR2A beta-arrestin complementation; percent of 30 µM serotonin response | activation, % at 7.6 µM | hit rate 0.66% among 360,000 | AID 624169, 2012;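 active means activation above a run cutoff, the mean activation of all tested compounds plus 3 SD, cut at about 14% in these data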;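 further: 0% = plate median of compound wells and 100% = 30 µM serotonin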
NPR1 activator = GC-A stimulated cGMP production enhancers – HEK293 GC-A cells, cGMP TR-FRET, EC30 ANP, primary screen; activation, % at 10 µM; AID 1671463, 2021; 0% at EC30 ANP, 100% saturating ANP; Atrial natriuretic peptide receptor 1 (Homo sapiens), P16066; hit rate 0.14% among 370,000; in the data active means activation above about 40%
MsrA act = bovine MsrA enzyme activators, primary screen, biochemical, absorbance, HTS | Methionine sulfoxide reductase A (Bos taurus) | purified bovine MsrA, absorbance read-out | activation, % at 10.6 µM | hit rate 0.3% among 360,000 | AID 602163, 2012; in the data active means activation above about 7.5%;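 further: 0% = vehicle and 100% = reference activator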
MsrA inh = bovine MsrA enzyme inhibitors, primary screen, biochemical, absorbance, HTS; Methionine sulfoxide reductase A (Bos taurus); hit rate 0.75% among 360,000; inhibition, % at 15.5 µM; purified bovine MsrA, absorbance read-out; AID 651718, 2012;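 further: 0% = vehicle wells with enzyme and 100% = reference inhibitor wells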
NPR2 activator = human GC-B receptor activators, primary screen, HEK293 GC-B cells, cGMP TR-FRET, EC30 CNP | Atrial natriuretic peptide receptor 2 (Homo sapiens), P20594 | 0% at EC30 CNP, 100% saturating CNP | activation, % at 10 µM | hit rate 0.11% among 370,000 | AID 1920062, 2024;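 active means activation at 10 µM reaching about 35% in either raw or pattern-adjusted values, limit read from the data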
Target sequence (P20594 whole entry, looked up): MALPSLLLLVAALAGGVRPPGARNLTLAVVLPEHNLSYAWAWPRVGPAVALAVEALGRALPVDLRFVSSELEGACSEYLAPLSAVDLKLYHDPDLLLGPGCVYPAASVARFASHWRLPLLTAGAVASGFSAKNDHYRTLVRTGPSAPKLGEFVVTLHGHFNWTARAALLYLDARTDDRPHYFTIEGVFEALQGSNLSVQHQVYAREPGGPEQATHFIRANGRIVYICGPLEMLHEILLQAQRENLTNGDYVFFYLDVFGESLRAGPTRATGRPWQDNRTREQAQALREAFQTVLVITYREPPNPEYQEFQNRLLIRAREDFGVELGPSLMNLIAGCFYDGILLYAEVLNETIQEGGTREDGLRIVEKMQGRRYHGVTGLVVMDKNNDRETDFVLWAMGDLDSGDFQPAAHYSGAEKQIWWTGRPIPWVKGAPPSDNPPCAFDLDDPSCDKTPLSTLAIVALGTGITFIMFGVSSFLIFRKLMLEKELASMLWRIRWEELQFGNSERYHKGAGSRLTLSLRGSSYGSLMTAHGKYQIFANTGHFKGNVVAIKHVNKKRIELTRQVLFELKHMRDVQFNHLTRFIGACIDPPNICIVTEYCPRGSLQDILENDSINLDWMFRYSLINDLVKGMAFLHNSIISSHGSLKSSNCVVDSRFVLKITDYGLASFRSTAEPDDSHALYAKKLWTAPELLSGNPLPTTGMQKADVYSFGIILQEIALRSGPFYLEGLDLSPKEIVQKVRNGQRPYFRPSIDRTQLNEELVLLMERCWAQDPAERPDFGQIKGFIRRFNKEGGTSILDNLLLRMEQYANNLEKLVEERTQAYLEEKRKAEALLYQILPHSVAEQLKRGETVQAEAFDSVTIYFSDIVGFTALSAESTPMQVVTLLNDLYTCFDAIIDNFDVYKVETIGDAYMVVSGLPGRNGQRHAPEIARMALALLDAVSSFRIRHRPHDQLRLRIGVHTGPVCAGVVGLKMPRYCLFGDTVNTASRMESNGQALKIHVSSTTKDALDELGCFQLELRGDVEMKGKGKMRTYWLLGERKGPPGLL
MsrA conf = bovine MsrA inhibitors, retest, confirmation, biochemical, absorbance, HTS | inhibition, % at 15.5 µM | shares compounds with MsrA inh | hit rate 41% among 2,300 | purified bovine MsrA, absorbance read-out;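 further: coupled to thioredoxin reductase with NADPH and selenocystamine and DMSO as substrate; 0% = vehicle only and 100% = full effect of reference inhibitor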
* = called active by the depositor; . = not tested or not shown. Unless noted, no stated cut-off is given here; in the data, active means inhibition above about 4.5%; inactive means the rest.

SMILES	m5-HT2A agonist	NPR1 activator	MsrA act	MsrA inh	NPR2 activator	MsrA conf
O=C(NCCc1ccc(F)cc1)c1coc(=O)c(Br)c1	-4	9	3	6.0*	1	4.8*
COc1ccc(Br)cc1CN1CCN(C(=O)c2ccco2)CC1	-2	-11	-3	0	-4	.
O=C(O)CC1S/C(=N/N=C/c2ccc(-c3ccccc3[N+](=O)[O-])o2)NC1=O (stereo not given)	-1	-2	-4	4.9*	2	4
CCCCOc1ccc(C2=CSC3=NCCN23)cc1[N+](=O)[O-]	0	4	-2	0	-2	.
CN(C)c1ccc(C(=O)Nc2nnc(C3=COCCO3)o2)cc1	1	0	-10	5.1*	5	4
COc1ccc(C(=O)N/C(=C/c2cccs2)C(=O)NN)cc1OC	-3	0	-2	0	-4	.
COc1cccc(CNC(=O)[C@H]2CCCN2C(=O)[C@H]2CCCN2C(=O)N2CCOCC2)c1	.	3	.	-1	1	.
Cc1cc2n(c(=O)c1C#N)CCCN2c1ccccc1	-6	4	-14	6.1*	3	4.5*
O=C(Nc1nnc(-c2ccncc2)o1)c1ccc(Br)s1	-4	-1	-2	5.8*	-1	3
Cc1nc2ccccc2c(=O)n1/N=C/c1ccccc1	1	4	-1	-1	1	.
COc1ccc2cc3cc(C(=O)NCCC(C)C)oc3nc2c1	-9	6	-2	1	0	.
Cc1[nH]c(C(=O)N/N=C/c2ccc(N(C)C)cc2)c(C)c1C(=O)N/N=C/c1ccc(N(C)C)cc1	-1	-7	-11	7.5*	-7	5.2*
CCN1CCc2c(C#N)c(N3CCCCC3)nc(N3CCOCC3)c2C1	-3	7	-6	4.8*	4	2
O=C(CCN1C(=O)S/C(=C\c2ccccc2)C1=O)N1CCOCC1	1	-1	3	5.7*	2	3
CCC/C(=C1/c2ccccc2C(=O)N1c1ccccc1)c1ccc(C=O)o1	.	2	.	0	-4	.
Cc1cc(C(=O)N/N=C/C=C/c2ccc(Br)cc2)n[nH]1	1	13	-3	6.0*	-7	3
COC(=O)[C@]12C[C@H](CC(=O)NCc3cccs3)C(=O)N(CCC3=CCCCC3)C1=C[C@H](C(C)(C)C)O[C@@H]2C	.	2	.	1	-1	.
CC(=NCc1cccnc1)C1=C(O)c2ccccc2C1=O	7	5	-4	4.9*	-7	3
COc1ccc(C2=Nn3c(nnc3-c3ccccc3C(F)(F)F)SC2)cc1OC1CCOC1 (stereo not given)	5	4	-7	2	7	.
COc1ccc(/C=N/N2C(=O)C3C4C=CC(C4)C3C2=O)cc1[N+](=O)[O-] (stereo not given)	1	-4	-11	8.4*	-3	8.2*
COc1ccc(C(=O)NC(C)c2ccccc2)cc1Br (stereo not given)	-4	-2	-4	-1	0	.
Cc1nnc(N2C(=O)c3cccc4c([N+](=O)[O-])ccc(c34)C2=O)s1	-4	23	1	4	5	.
Cc1noc(NS(=O)(=O)c2ccc(NC(=O)c3cnc4n(c3=O)CCS4)cc2)c1C	-2	-1	-5	6.9*	-1	4.6*
COc1ccc(CCNC(=O)C2CCN(S(=O)(=O)c3ccc(-n4cnnn4)cc3)CC2)cc1OC	8	-2	-2	56*	3	-1
CN1CCN(C(=O)c2c(NC(=O)c3ccco3)sc3c2CCC(C(C)(C)C)C3)CC1 (stereo not given)	-6	.	-4	-1	.	.
SMILES	m5-HT2A agonist	NPR1 activator	MsrA act	MsrA inh	NPR2 activator	MsrA conf
COc1ccc(/C=C(/NC(=O)c2ccccc2)c2nc3ccccc3[nH]2)cc1OC	0	-4	-7	6.5*	5	4
COc1cccc(NC(=O)n2ccc3ccc(-c4ccc5ccn(C(=O)Nc6cccc(OC)c6)c5c4)cc32)c1	.	3	.	.	12	.
COc1ccc(-c2cc(=O)c3cccc(CC(=O)O)c3o2)cc1	.	3	.	5.0*	0	4.6*
COc1ccc(C(=O)/C=C/Nc2cccc(O)c2)cc1	6	-1	-3	2	-3	.
Cc1ccc(-c2nc(=S)c3c(n2CC2CCCO2)CC(C)(C)OC3)cc1 (stereo not given)	-2	-2	-10	4.9*	0	4
COc1cccc(N2C(=O)CC(N3CCN(S(=O)(=O)c4ccccc4[N+](=O)[O-])CC3)C2=O)c1 (stereo not given)	4	0	-1	-1	0	.
CC(=O)c1cnc(Nc2cccc(Cl)c2Cl)s1	1	5	3	4.8*	5	2
Cc1[nH]nc(Nc2ccc(Br)cc2)c1[N+](=O)[O-]	6	24	-3	5.4*	-8	3
COc1ccc(-n2c(=O)[nH]cc(C(=O)Nc3ccc4c(c3)OCCO4)c2=O)cc1	-4	0	-1	0	-1	.
CN1/C(=C/C(=O)C2CCC2)Sc2ccccc21	1	-3	-4	8.3*	-4	5.9*
CCOc1cc(/C=N/NC(=O)C(=O)NCc2cccnc2)ccc1O	2	-2	-8	5.7*	-2	4
Fc1cnc(N2CCOCC2)nc1N1CCc2ccccc21	5	2	-1	8.0*	-4	3
CCSc1nc(N2CCOCC2)c2c(c1C#N)CCCC2	-4	-27	-5	13*	-22	13*
CC1(C)CC(N2CCCC2)=CC(=[N+]2CCCCCC2)C1	-5	-2	-10	6.7*	4	4.9*
Cc1ccc(C(=O)Nc2nc3ccc(S(C)(=O)=O)cc3s2)cc1C	-2	7	-5	0	2	.
CCOC(=O)[C@]12CCCCC/C=C\1N(Cc1ccc(OC)cc1)C(=O)[C@H]2CC(=O)N1CCN(C(=O)c2ccco2)CC1	.	5	.	.	-5	.
CN(/N=C/c1cc(Br)cc(Br)c1O)c1cccc(C(F)(F)F)n1	-5	2	-3	5.8*	-1	0
CCCNC(=O)C[C@H]1CC[C@H]2[C@@H](COc3ccc(NC(=O)Nc4ccc(C#N)cc4)cc3C(=O)N2C)O1	.	4	.	.	4	.
Cc1ccc(C2=NS(=O)(=O)N(C)C(C(=O)NCc3cccs3)=C2)cc1	-1	3	-3	4	0	.
COc1ccc(/C=N/Nc2nc(C)nc(N)n2)cc1	-4	-5	-4	4.7*	-2	3
S=c1nc(-c2ccccc2Cl)n(Cc2cccnc2)c2c1CCCC2	0	6	-8	5.9*	1	4.7*
CC(=NN1CCN(Cc2ccccc2Cl)CC1)c1ccc(O)cc1	.	0	.	.	-4	.
